Results filed as inconclusive are left out. Values without a mark were called inactive. The source made the active and inactive calls. Calls follow the shape of the dose curve; as a rule, active = well fitted inhibition curve with a large enough effect; inconclusive = small, poorly fitted or top-dose-only effect; inactive = flat fitted curve, though single readings scatter.
molecular target: Glutathione peroxidase 1 (Homo sapiens) (UniProt P07203); assay: Primary qHTS Assay for Inhibitors of Recombinant Selenoprotein Glutathione Peroxidase 1 (GPX1) (AID 1845191); conditions: recombinant GPX1, GR-coupled NADPH fluorescence, 15 min; series mostly up to 48.8 µM; activity, negative = inhibition: at the top concentration; also: nearly all actives have a fitted effect of over 65% in size
Sequence (P07203 whole entry, looked up): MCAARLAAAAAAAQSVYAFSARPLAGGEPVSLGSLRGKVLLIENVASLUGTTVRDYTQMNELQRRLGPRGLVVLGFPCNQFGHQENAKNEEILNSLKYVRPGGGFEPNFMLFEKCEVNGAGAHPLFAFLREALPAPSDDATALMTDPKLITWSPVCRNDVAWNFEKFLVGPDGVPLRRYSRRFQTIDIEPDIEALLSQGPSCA
Method in brief: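 Recombinant GPX1 (10 nM final) was preincubated with compound for 30 min at room temperature, then reacted with 1 mM GSH, 0.5 mM CHP, 0.5 mM NADPH and 100 nM glutathione reductase; NADPH fluorescence (340/450 nm) was read at 0 and 15 min.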
% is scaled to controls: 0 for no effect and ±100 for the full control effect.

SMILES | outcome | activity, negative = inhibition | Potency
NC(=O)N1CCC(CC(=O)N2CCC(C3c4ncc(Br)cc4CCc4cc(Cl)cc(Br)c43)CC2)CC1 (centres undefined) | inactive |  | 
C=C(C(=O)OC[C@H]1O[C@@H](OC(=O)/C=C/c2ccccc2)[C@H](O)[C@@H](O)[C@@H]1O)C(O)CO (some centres undefined) |  | -11% [at 27.7 µM] | 
CN(C)Cc1ccc(-c2cnn3c(-c4cccc(NC(=O)c5cccc(C(F)(F)F)c5)c4)ccnc23)cc1 | inactive |  | 
OC1C=C2C3CN(Cc4cc5c(cc43)OCO5)C2CC1O (centres undefined) |  | -5.25% | 
CN(C)[C@@H]1CCc2[nH]c3ccc(NC(=O)c4ccc(F)cc4)cc3c2C1 |  | -11.6% | 
COCc1c(Cl)ccc2c1CC[C@H]2c1ncc[nH]1 | inactive |  | 
CN1CCN(C2=Nc3ccccc3Nc3ccc(Cl)cc32)CC1 |  | -20.7% | 
CC(C)C[C@@H](C(=O)N[C@@H](Cc1ccc(OCc2ccccc2)cc1)C(=O)NC(C)(C)C)N(C)Cc1ccc(C(C)(C)C)cc1 |  | -10.2% | 
C=C1/C(=C/C=C2\CCC[C@]3(C)[C@@H]([C@H](C)/C=C/[C@@H](C)C(C)C)CC[C@@H]23)C[C@@H](O)C[C@@H]1O |  | 4.04% | 
C/C=C(/C)C(=O)O[C@H]1C=C(CO)C(=O)[C@H](OC(=O)/C(C)=C/CO)[C@H]1C(C)C |  | -18.1% [at 27.7 µM] | 
CC1(C(=O)Nc2ccc(F)nc2)CCCN1c1nc(Nc2cc(C3CC3)[nH]n2)c2cccn2n1 (centres undefined) |  | -3.48% | 
O=C(Nc1ccc2[nH]nc(-c3ccncc3)c2c1)[C@@H]1CCN(CC(=O)N2CCN(c3ccc(-c4ncccn4)cc3)CC2)C1 |  |  | inactive
C/C(=N\N=C(N)N)c1cc(NC(=O)CCCCCCCCC(=O)Nc2cc(/C(C)=N/N=C(N)N)cc(/C(C)=N/N=C(N)N)c2)cc(/C(C)=N/N=C(N)N)c1 | inactive |  | 
COC(=O)C[C@H]1[C@]2(C)C3=C(C)[C@H](c4ccoc4)C[C@H]3O[C@@H]2[C@H](O)C2[C@](C)(C(=O)OC)C=CC(=O)[C@@]21C (some centres undefined) | inactive [at 27.7 µM] |  | 
Cc1[nH]c(/C=C2\C(=O)Nc3ccc(F)cc32)c(C)c1C(=O)NCCN1CCCC1 |  |  | inactive
Cc1ccc(N2CCN(CCC3NC(=O)c4ccccc43)CC2)cc1C (centres undefined) |  | -11.9% | 
c1ccc(-c2cnn3cc(-c4ccc(OCCN5CCOCC5)cc4)cnc23)cc1 | inactive |  | 
COc1ccc(N(C(=O)Nc2c(C)cccc2C)c2cc(Nc3ccc(N4CCN(C)CC4)cc3)ncn2)c(OC)c1 | inactive |  | 
O=C1Cc2c([nH]c3ccc(Br)cc23)-c2ncccc2N1 |  | -1.76% | 
COc1ccc([C@H](Cc2ccncc2)c2ccccc2)cc1OC1CCCC1 |  | -10.2% | 

SMILES | outcome | activity, negative = inhibition | Potency
Cc1cc(C)c(S(=O)(=O)n2cc(C)cc2C)c(C)c1 | inactive |  | 
COC(=O)c1ccc2c(c1)nc(NC(=O)c1ccccc1)n2CCCc1ccccc1 | inactive |  | 
C=C1CC[C@@H](O)[C@]2(C)CC[C@H]3C(=C)C(=O)O[C@@H]3[C@@H]12 |  | -13.2% | 
COc1cc(CCO)ccc1O[C@@H]1O[C@H](CO)[C@@H](O)[C@H](O)[C@H]1O |  | -11.5% [at 27.7 µM] | 
Cc1[nH]c2ccc(F)cc2c1-c1nc2c3cccnc3c3ncccc3c2[nH]1 | inactive [at 98.3 µM] |  | 
O=C(NNc1nc2cc(F)ccc2n2cccc12)c1cnccn1 |  | -8.6% | 
CO[C@H]1C[C@@H]2CC[C@@H](C)[C@@](O)(O2)C(=O)C(=O)N2CCCC[C@H]2C(=O)O[C@H]([C@@H](C)C[C@@H]2CC[C@@H](O)[C@H](OC)C2)CC(=O)[C@H](C)/C=C(\C)[C@@H](O)[C@@H](OC)C(=O)[C@H](C)C[C@H](C)/C=C/C=C/C=C/1C |  |  | inactive
C=C1C(=O)OC2/C=C(\C)CC/C=C(\C=O)C(OC)C(OC(=O)C(C)CC)C12 (centres undefined) |  | -15.5% [at 27.7 µM] | 
COc1cc2ncnc(Nc3ccc(F)c(Cl)c3)c2cc1O |  | -14.1% | 
COc1cccc(NCCC2(c3ccccc3)CC(C)(C)OC(C)(C)C2)c1 |  | -17.3% | 
O=S(=O)(Nc1ccccc1N1CCCCC1)c1ccc(Cl)s1 |  | -4.29% | 
COc1cc2c(cc1O)C1(Cc3ccc4c(c3C1O)OCO4)[N+](C)([O-])CC2 (centres undefined) | inactive [at 27.7 µM] |  | 
Cn1cc(C2=C(c3coc4ccccc34)C(=O)NC2=O)c2cc(Br)ccc21 |  | -6.09% | 
C=C1C(=O)OC2C=C(C)CC/C=C(\CO)CC(O)C12 (centres undefined) | inactive |  | 
CC1(C)SCCN(S(=O)(=O)c2ccc(Oc3ccncc3)cc2)[C@H]1C(=O)NO |  | 3.08% | 
C=C1C(=O)OC[C@@H]1C/C=C(\C)CC1CC(C)C(=O)O1 (some centres undefined) | inactive |  | 
CC(=O)O[C@]1(C(C)=O)CC[C@H]2[C@@H]3CCC4=CC(=O)CCC4=C3[C@@H](c3ccc(N(C)C)cc3)C[C@@]21C |  | -22.2% | 
Cc1cc(-c2cc(OC(=O)c3ccccc3)ccc2Cl)cc2nnc(Nc3ccc(OCCN4CCCC4)cc3)nc12 | inactive [at 27.7 µM] |  | 
C[C@H]1CO[C@@H]2Cn3cc(C(=O)NCc4ccc(F)cc4F)c(=O)c(O)c3C(=O)N12 |  | -2.74% | 

Source: PubChem BioAssay (NCATS)
